# Source: publication PMC5540273 (PLoS ONE, 2017)
# How the values were obtained:
# Details in all cases: concentration: 1 μM, replicates: in singlicate; n = 1
# [1] = test system: PRKCD
# [2] = test system: PRKCE
# [3] = test system: PRKCH
# [4] = test system: PRKCI
# [5] = test system: PRKCQ
# [6] = test system: PRKD1
# [7] = test system: PRKD2
# [8] = test system: PRKD3
# [9] = test system: PRKG1
# [10] = test system: PRKG2
# [11] = test system: T1, PRKR
# T1 construct: gene EIF2AK2
# [12] = test system: PRKX
# [13] = test system: PRP4
# [14] = test system: T2, PYK2
# T2 construct: gene PTK2B
# [15] = test system: QSK
# [16] = test system: RAF1
# [17] = test system: RET
# [18] = test system: RIOK1
# [19] = test system: RIOK2
# [20] = test system: RIOK3
# 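Also: KINOMEscan kinase panel screen.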
Compound,%Inh [1] [%],%Inh [2] [%],%Inh [3] [%],%Inh [4] [%],%Inh [5] [%],%Inh [6] [%],%Inh [7] [%],%Inh [8] [%],%Inh [9] [%],%Inh [10] [%],%Inh [11] [%],%Inh [12] [%],%Inh [13] [%],%Inh [14] [%],%Inh [15] [%],%Inh [16] [%],%Inh [17] [%],%Inh [18] [%],%Inh [19] [%],%Inh [20] [%]
COc1cc2c(Nc3cccc(NC(=O)c4ccccc4)c3)ncnc2cc1OCCCN1CCOCC1 [GSK223810],18,13,10,8,22,2,4,5,8,0,0,7,2,24,0,16,90.8,38,10,24
FC(F)(F)c1cc(Nc2nccc(-c3c(-c4ccc(Cl)cc4)nn4ncccc34)n2)ccc1Cl [GW829351],0,17,0,0,3,0,0,0,23,0,26,0,14,0,0,1,0,0,0,0
CC(C)(C)c1ccc(-n2cnc3c(N)ncnc32)cc1 [SKF-97263],6,13,29,1,15,0,0,55,11,0,0,19,7,4,0,0,8,22,26,23
Cc1ccc(C)c(NC(=O)NCCNc2ccnc(Nc3ccc(F)cc3)n2)c1 [GSK1379878],0,0,0,0,0,1,0,0,0,0,0,0,48,7,0,42,3,36,0,37
COc1ccc(Nc2nccc(N3CCC(NC(=O)c4cccc(NC(C)=O)c4)C3)n2)cc1 (stereo not shown) [GSK1379732],8,16,17,5,25,13,20,11,2,11,0,0,48,0,0,0,0,37,0,0
Cc1cc(N2CCC(NS(=O)(=O)c3ccc(F)cc3)CC2)nc(Nc2cccc(C#N)c2)n1.O=C(O)C(F)(F)F [GSK1653537],3,0,27,12,19,35,31,43,3,0,0,0,3,37,9,0,29,45,0,25
N#Cc1ccc(Oc2ccc(Nc3ncnc4cc[nH]c34)cc2Cl)cc1,0,0,22,12,19,0,10,0,0,30,0,7,0,10,0,0,19,21,8,1
c1ccc(-c2ccc3c(-c4ccnc(Nc5ccc6c(c5)OCCO6)n4)cnn3n2)cc1 [GW818941],1,0,9,9,37,0,18,16,42,0,0,1,17,8,0,20,1,37,15,12
Fc1cccc(COc2ccc(Nc3ncnc4cc[nH]c34)cc2Cl)c1,14,0,0,12,10,0,25,0,2,13,0,19,34,2,9,4,5,21,15,20
COc1ccc(NC(=O)Nc2ccc(C)c(-c3ccc(C(=O)Nc4ccncc4)cc3)c2)cc1 [GSK1398475],0,3,0,0,0,0,11,5,0,0,0,10,19,3,0,50,0,31,0,8
Cl.c1ccc(Cn2ncc3cc(Nc4ncnc5ccccc45)ccc32)cc1 [GW273749],0,0,0,0,0,0,2,22,5,0,0,4,15,0,10,16,13,39,0,19
FC(F)(F)c1ccc(-c2nn3ncccc3c2-c2ccnc(Nc3cccc(C(F)(F)F)c3)n2)cc1 [GW828205],16,0,0,30,0,7,6,0,5,16,0,0,0,1,0,0,0,26,0,25
Cl.Fc1ccccc1COc1ccc(Nc2ncnc3ccc(-c4nnc(C(F)(F)F)o4)cc23)cc1Cl [GW424170],0,0,2,15,0,0,0,0,0,4,0,0,16,14,0,7,0,22,0,18
CC(C)N1CCC(n2cnc(-c3ccc(F)cc3)c2-c2ccnc(N)n2)CC1 [SB-223132],9,0,0,29,0,18,0,0,2,2,18,0,41,12,0,33,2,0,0,60
CC(C)(C)OC(=O)NC1CCCN(c2cc(-c3ccc4c(N)n[nH]c4c3)nc(N)n2)C1 (stereo not shown) [GSK2286096],0,12,0,0,0,0,15,0,0,70,0,21,0,0,5,7,0,23,27,23
Fc1cccc(COc2ccc(Nc3ncnc4sc(-c5ccc[nH]5)cc34)cc2Cl)c1 [GW707818],0,14,100,9,0,26,54,0,0,10,3,4,25,0,0,18,14,22,0,40
FC(F)(F)c1ccc(-c2cc(-c3c[nH]nc3-c3ccccn3)ccn2)cc1 [GW599550],0,6,21,23,16,23,16,17,4,2,8,12,31,0,0,18,14,25,5,25
Cn1ccc2ncnc(Oc3ccc(NC(=O)Nc4cccnc4)c(Cl)c3)c21,13,0,6,0,28,0,8,0,0,0,7,12,20,9,0,0,52,0,53,4
Nc1nc(-c2cccnc2)c(-c2ccnc3ccccc23)s1 [GW684083],0,0,31,21,4,24,34,0,0,0,0,31,19,16,5,11,0,30,38,0
CCc1nc(-c2cccc(N(C)S(=O)(=O)c3ccccc3)c2)c(-c2ccnc(Nc3ccc(N4CCN(C(C)=O)CC4)nc3)n2)s1 [GSK1645895],0,0,0,0,15,3,12,9,0,0,17,23,16,0,1,18,0,17,5,15
